Compound activity from PubChem.
Hits are enriched below; roughly 4.1% of the tested compounds scored in any of these assays.
aSyn UTR inh: 5' untranslated region of α-synuclein, MLPCN primary screen | alpha-synuclein 5'UTR reporter, inhibitor activity | inhibition, % (tested at 7.5 µM) | actives 0.82% (n = 300,000) | AID 1813; in the data active means inhibition above about 60%;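 further: H4 neuroglioblastoma cells stably carrying SNCA 5'UTR luciferase fusion; 0% = DMSO wells and 100% = positive control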
Gli-Sufu block: antagonists of Gli-Sufu signaling; Sufu-KO-LIGHT fibroblasts, Gli luciferase reporter luminescence; inhibition, % at 5 µM; actives 0.74% (n = 340,000); AID 588413;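 active means inhibition above about 55%, limit read from the data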;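 further: 0% = DMSO-treated cells and 100% = wells with medium but no cells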
Jurkat NFkB inh: lowers PMA/ionomycin-induced NF-kB signal in Jurkat cells; PMA/ionomycin-induced NF-kB luciferase reporter, luminescence; inhibition, % at 4 µM; actives 0.53% (n = 330,000); AID 435003; in the data active means inhibition above about 50%
KLF5 inh: suppresses KLF5 promoter-driven expression. DLD-1 KLF5 promoter-luciferase reporter, luminescence. inhibition, % at 5 µM. AID 1700. actives 0.23% (n = 290,000);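 active means inhibition above a per-plate limit of that plate's mean compound inhibition plus 3 SD, cut at about 60% in these data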;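 further: 0% = DMSO wells and 100% = LY294002 at 200 µM; higher means less KLF5 promoter-driven luciferase light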
697 NFkB inh: inhibitors of the PMA/ionomycin-induced NF-kB reporter in 697 B cells; AID 435022; 697 B-cell NF-kB luciferase reporter, 16 h; inhibition, % at 4 µM; actives 0.33% (n = 330,000); in the data active means inhibition above about 35%
Mdm2 MdmX PPI: human Mdm2/MdmX binding inhibition. SaOS-2 split-luciferase Mdm2/MdmX complementation, luminescence. inhibition, % at 8 µM. actives 3% (n = 330,000);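 active means inhibition of at least 50% at 8 µM in the primary screen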
Target sequence (O15151 whole entry, looked up): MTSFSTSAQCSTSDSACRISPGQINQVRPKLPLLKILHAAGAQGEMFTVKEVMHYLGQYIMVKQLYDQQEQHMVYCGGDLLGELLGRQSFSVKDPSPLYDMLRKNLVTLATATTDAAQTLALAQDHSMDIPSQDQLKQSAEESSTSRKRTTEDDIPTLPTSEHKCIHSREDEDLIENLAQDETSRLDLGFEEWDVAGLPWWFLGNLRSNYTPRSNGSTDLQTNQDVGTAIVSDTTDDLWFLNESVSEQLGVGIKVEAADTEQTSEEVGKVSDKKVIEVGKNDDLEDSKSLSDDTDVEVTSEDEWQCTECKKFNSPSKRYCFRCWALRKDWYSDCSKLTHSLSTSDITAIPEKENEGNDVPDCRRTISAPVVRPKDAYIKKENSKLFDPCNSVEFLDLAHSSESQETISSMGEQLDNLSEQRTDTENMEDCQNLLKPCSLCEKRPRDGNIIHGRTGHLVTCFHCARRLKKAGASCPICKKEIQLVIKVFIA
Target sequence (Q00987 whole entry, looked up): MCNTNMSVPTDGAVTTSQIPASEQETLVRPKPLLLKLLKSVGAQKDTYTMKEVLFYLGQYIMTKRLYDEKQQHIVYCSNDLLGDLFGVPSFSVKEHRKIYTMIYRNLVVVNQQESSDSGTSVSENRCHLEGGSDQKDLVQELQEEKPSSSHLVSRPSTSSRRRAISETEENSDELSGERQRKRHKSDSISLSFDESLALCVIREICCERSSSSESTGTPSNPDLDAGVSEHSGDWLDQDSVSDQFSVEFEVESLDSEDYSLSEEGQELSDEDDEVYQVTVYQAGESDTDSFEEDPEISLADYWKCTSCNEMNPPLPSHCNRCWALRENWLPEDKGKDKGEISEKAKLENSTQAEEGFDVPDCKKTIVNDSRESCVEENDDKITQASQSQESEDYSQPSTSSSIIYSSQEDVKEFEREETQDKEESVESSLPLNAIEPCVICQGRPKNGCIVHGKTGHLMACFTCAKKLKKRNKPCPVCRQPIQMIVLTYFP
Mdm2 MdmX conf: confirmation of human Mdm2/MdmX interaction inhibitors; shares compounds with Mdm2 MdmX PPI; Mdm2-MdmX binding, luminescent assay; inhibition, % at 8 µM; actives 55% (n = 10,000); AID 489028; in the data active means inhibition above about 40%
FLuc counter: counter-screen for Mdm2/MdmX inhibitors: full-length luciferase; inhibition, % at 8 µM; actives 77% (n = 6,200); SaOS-2 full-length luciferase counterscreen, luminescence; shares compounds with Mdm2 MdmX PPI;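 active means mean inhibition at 8 µM reaching about 37%, which flags the compound as non-specific, limit read from the data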;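 further: p53-null SaOS-2 cells with luciferase driven by a doxycycline-inducible promoter; compound on cells about two nights before reading with doxycycline added after day one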
* = called active by the depositor; x = no result given.

SMILES	aSyn UTR inh	Gli-Sufu block	Jurkat NFkB inh	KLF5 inh	697 NFkB inh	Mdm2 MdmX PPI	Mdm2 MdmX conf	FLuc counter
Cc1ccc2nc(-c3ccc(NC(=S)NC4CC(C)(C)NC(C)(C)C4)cc3)sc2c1	121*	-98	-63	-128	-134	99*	-35	x
CC1CCN(c2nc(CN3CCCCC3)nc3scc(-c4ccccc4)c23)CC1	-9	14	-1	-9	-32	57*	20	x
COc1ccc(-n2c(SCC(=O)Nc3ccccc3)nnc2-c2ccc(NS(=O)(=O)c3ccc(C)cc3)cc2)cc1	41	15	0	-14	-1	91*	28	x
COc1ccc(OC[C@@H](O)CNC(=O)c2cccc3c2C(=O)c2ccc(-c4ccc(F)cc4OCc4ccccc4)cc2S3(=O)=O)cc1	x	34	-1	x	-25	13	x	x
Cc1ccc(CNC(=O)CCS(=O)(=O)c2ccc3c(c2)CC(C)N3C(=O)C2CC2)cc1 (centres undefined)	7	36	42	20	-18	63*	49*	50*
CCOc1ccc(CCNC(=O)C2=C(C)C(=O)OC23CCCCC3)cc1OCC	11	-1	-3	-25	0	-23	x	x
Cn1c(C=O)c(C#CC(C)(C)O)c2ccccc21	x	-4	-13	x	10	30	x	x
O=C(NC1CCN(Cc2ccc(Cl)cc2)CC1)c1cn(-c2ccccc2)nc1-c1cccnc1	x	16	19	x	12	53*	32	x
CN1CCN(c2ccc(Nc3ccnc4cc(Cl)ccc34)cc2)CC1	-48	39	-15	-34	8	78*	40	51*
CCCc1ccc(Oc2coc3cc(OCC(=O)Nc4ccccc4C)ccc3c2=O)cc1	38	13	15	-14	-18	9	x	x
O=[N+]([O-])c1ccc(Oc2cccc(F)c2)c2ccncc12	8	8	-3	-29	14	58*	26	x
CS(=O)(=O)c1ccc(Sc2nc3ccccc3[nH]2)c([N+](=O)[O-])c1	-8	8	3	-68	22	7	x	x
CC1CCc2nc(/C(C#N)=C/c3ccncc3)sc2C1 (centres undefined)	-114	-28	-33	-9	-69	-82	x	x
CC(=O)c1c(C)[nH]c(C(=O)NC2CCSc3ccccc32)c1C (centres undefined)	-33	-14	8	-11	-9	56*	33	x
OC(COCC(F)(F)C(F)(F)C(F)(F)C(F)F)Cn1c2ccc(Cl)cc2c2cc(Cl)ccc21 (centres undefined)	-32	4	-15	-20	-31	95*	28	x
Cn1ccsc1=NC(=O)c1ccc(Cl)c([N+](=O)[O-])c1	-117	0	-21	-61	-2	-32	x	x
C=CCn1c(SCC(=O)Nc2ccc(F)cc2F)nc2c([nH]c3ccccc32)c1=O	6	0	2	-17	-10	65*	52*	27
COc1ccc(-c2cc(-c3nc4ccccn4c3NCc3ccccc3)ccc2OC)cc1	x	90*	3	x	22	99*	99*	52*
CCOC(=O)N1CCC(NC(=O)c2cnn3c(C(F)(F)F)cc(-c4cccc(OC)c4)nc23)CC1	21	-8	-1	x	-8	61*	13	x
Cc1cccc(OCC(=O)NCc2ccccc2)c1	-9	3	4	-21	1	9	x	x
COc1ccc(OC)c(N/C(C)=C/C(=O)c2ccccc2)c1	-113	-78	-120	-32	-91	-129	x	x
Brc1ccc2c(c1)C(c1ccc(N3CCOCC3)cc1)=NNC(c1cccs1)=N2	-28	16	26	1	5	59*	-5	x
COc1ccc(NC(C)C(=O)Nc2cccc(S(=O)(=O)N3CCOCC3)c2)cc1OC (centres undefined)	x	41	0	x	-4	29	x	x
CCCCCCN(C(=O)CCCCCN1C(=O)NC(c2ccc(C(C)(C)C)cc2)C(C(=O)OCc2ccccc2)=C1C)C(C(=O)NCCCC)c1ccc(OCC(=O)OC)c(C(=O)OC)c1 (centres undefined)	2	x	12	x	2	77*	5	x
COc1ccc(-c2cc3c(=O)n(CC(=O)NCCN4CCCC4)nc(C)n3n2)cc1	2	6	-27	0	-22	-10	x	x
SMILES	aSyn UTR inh	Gli-Sufu block	Jurkat NFkB inh	KLF5 inh	697 NFkB inh	Mdm2 MdmX PPI	Mdm2 MdmX conf	FLuc counter
CCCCCCOc1ccc(N2C(=O)CC(SC(=NCC)NCC)C2=O)cc1 (centres undefined)	7	-3	-4	-7	4	32	x	x
COc1cc(C(=O)Nc2ccc(C)cc2)c2ccccc2n1	82*	x	42	62	-7	64*	48*	84*
N#Cc1ccc(N/N=C/c2cn(-c3ccccc3)nc2-c2ccccc2)c([N+](=O)[O-])c1	22	7	9	-7	16	91*	5	x
O=C(CCC(=O)N1CCOc2ccc(Cl)cc21)NCCCN1CCN(c2ccccc2F)CC1	23	13	-8	6	-3	48	x	x
COc1cccc(NC(=O)CN(C)C(=O)c2cc(-c3cccc(Br)c3)nc3ccccc23)c1	7	-6	-5	x	7	70*	36	x
Cc1[nH]nc2ncc(C(=O)c3ccccc3O)cc12	20	-11	19	-8	-4	81*	81*	30
COc1ccc(-c2nc(NC(=O)C3CCN(c4nc5ccccc5o4)CC3)sc2C)cc1	-4	26	18	-1	-13	51*	29	x
COc1ccccc1N1CCN(C(=O)C2CC2)CC1	-2	4	-8	x	-7	16	x	x
CCN(CC(=O)Nc1c(C(=O)OC)[nH]c2ccc(Cl)cc12)c1ccc2c(c1)OCO2	11	17	-3	13	11	45	x	x
CCn1c(=S)sc2c(=O)n(CC(=O)Nc3ccccc3C(F)(F)F)c(C)nc21	-26	0	-6	1	20	53*	6	x
Cc1cccc(C(=O)CC(=O)c2cc(Cl)ccc2O)c1	64*	6	7	-50	-37	62*	58*	39*
CC1=Nc2cc(C(=O)O)ccc2Sc2ccc(Br)cc21	x	-5	-1	1	30	-23	x	x
